# PubChem BioAssay (NCI)
# About 83,000 compounds went through this panel and 20% of them were active in at least one assay; those are over-represented in the sample as a whole.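 The test compound was applied at a single concentration to cells in 96-well plates for 48 hours, and percent growth was recorded.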 Active and inactive are the calls of the source. How the source made its calls: active means growth percent below 10; inactive means the rest.
# Assays:
# Test in all cases: NCI-60 one-dose screen, 48 h (100 = growth as untreated, 0 = no growth, -100 = all killed)
# Settings in all cases: 10 µM unless noted
# SK-MEL-2 melanoma = test system: SK-MEL-2 melanoma
# EKVX NSCLC = test system: EKVX NSCLC
# SN12C renal = test system: SN12C renal
# UO-31 renal = test system: UO-31 renal
# TK-10 renal = test system: TK-10 renal
# ACHN renal = test system: ACHN renal
# CAKI-1 renal = test system: CAKI-1 renal
# A498 renal = test system: A498 renal
# CCRF-CEM leukemia = test system: CCRF-CEM leukemia
# MOLT-4 leukemia = test system: MOLT-4 leukemia
# SR leukemia = test system: SR leukemia
# OVCAR-8 ovarian = test system: OVCAR-8 ovarian
# OVCAR-5 ovarian = test system: OVCAR-5 ovarian
# OVCAR-4 ovarian = test system: OVCAR-4 ovarian
# SK-OV-3 ovarian = test system: SK-OV-3 ovarian
# IGROV1 ovarian = test system: IGROV1 ovarian
# OVCAR-3 ovarian = test system: OVCAR-3 ovarian
# HS 578T breast = test system: HS 578T breast
# NCI/ADR-RES ovarian = test system: NCI/ADR-RES ovarian
SMILES,growth (SK-MEL-2 melanoma),growth (EKVX NSCLC),growth (SN12C renal),growth (UO-31 renal),growth (TK-10 renal),growth (ACHN renal),growth (CAKI-1 renal),growth (A498 renal),growth (CCRF-CEM leukemia),growth (MOLT-4 leukemia),growth (SR leukemia),growth (OVCAR-8 ovarian),growth (OVCAR-5 ovarian),growth (OVCAR-4 ovarian),growth (SK-OV-3 ovarian),growth (IGROV1 ovarian),growth (OVCAR-3 ovarian),growth (HS 578T breast),growth (NCI/ADR-RES ovarian)
O=C(Nc1ccc(-c2nc(-c3cccc(OCCN4CCOCC4)c3)c(-c3ccnc(Br)c3)[nH]2)cc1)c1ccccc1,25.3% (inactive),32.3% (inactive),45.9% (inactive),-51.9% (active),48.6% (inactive),28.3% (inactive),-6.68% (active),-70.5% (active),15.1% (inactive),1.62% (active),-11.6% (active),41.5% (inactive),35.4% (inactive),55.2% (inactive),-25.6% (active),43.4% (inactive),44.2% (inactive),-41% (active),53.4% (inactive)
CCOC(=O)c1[nH]c(C)c(C(=O)OCc2ccccc2C#N)c1C,82.3% (inactive),114% (inactive),95% (inactive),88.3% (inactive),90.9% (inactive),87.4% (inactive),82.1% (inactive),79.3% (inactive),92.4% (inactive),78.8% (inactive),45.7% (inactive),70.5% (inactive),105% (inactive),85.8% (inactive),88.3% (inactive),44.6% (inactive),62.5% (inactive),49.1% (inactive),14.9% (inactive)
NC1=NC(c2cccc(Br)c2)c2sc3ccc(Cl)cc3c2N1 (stereo not drawn),108% (inactive),85.5% (inactive),93.5% (inactive),62.8% (inactive),123% (inactive),92.9% (inactive),79.5% (inactive),104% (inactive),121% (inactive),92.2% (inactive),77.6% (inactive),102% (inactive),103% (inactive),93.5% (inactive),92.1% (inactive),77% (inactive),99.2% (inactive),104% (inactive),103% (inactive)
O=c1c2cc(F)ccc2sc2c(NCCCNCCO)nc3ccccc3c12,90.9% (inactive),51.9% (inactive),46.9% (inactive),10.9% (inactive),41% (inactive),8.85% (active),-9.01% (active),2.69% (active),6.27% (active),-31.6% (active),-45.1% (active),26% (inactive),63.4% (inactive),33.3% (inactive),79.7% (inactive),22.4% (inactive),-14.6% (active),34.5% (inactive),32.4% (inactive)
O=C(Cc1ccc2c(c1)OCCO2)Nc1nc2ccc(F)cc2s1,70.5% (inactive),93.8% (inactive),70.5% (inactive),62.5% (inactive),117% (inactive),98% (inactive),111% (inactive),104% (inactive),87.3% (inactive),95.1% (inactive),103% (inactive),94.7% (inactive),90.3% (inactive),96.4% (inactive),105% (inactive),48.3% (inactive),104% (inactive),106% (inactive),99% (inactive)
O=S(=O)(Nc1ccc(-c2nc(-c3cccc(OCCN4CCOCC4)c3)c(-c3ccnc(Br)c3)[nH]2)cc1)c1ccccc1,24.8% (inactive),50.2% (inactive),51.5% (inactive),20.5% (inactive),48.2% (inactive),27.1% (inactive),28.2% (inactive),53% (inactive),15.1% (inactive),8.11% (active),-18.7% (active),32.3% (inactive),54.5% (inactive),40.6% (inactive),59.1% (inactive),43.7% (inactive),46.1% (inactive),0.194% (active),54.1% (inactive)
O=C1CCC/C=C\C[C@H]2C=CC(=O)/C2=C/C[C@H](CCc2cccc(C(F)(F)F)c2)O1,-57.2% (active),-47.6% (active),-37.9% (active),-95.5% (active),-68.9% (active),-85.1% (active),12.5% (inactive),-79.7% (active),4.33% (active),-18.6% (active),-4.73% (active),5.51% (active),-16.9% (active),12.8% (inactive),-34.9% (active),,-65.8% (active),14.3% (inactive),1.09% (active)
N#C/C(=C\c1ccc(F)cc1)n1nc2cccc(F)c2n1,58.7% (inactive),71.1% (inactive),76.2% (inactive),41% (inactive),60.7% (inactive),42.9% (inactive),24.8% (inactive),11.7% (inactive),25.6% (inactive),52.3% (inactive),13.7% (inactive),81.2% (inactive),79.7% (inactive),34% (inactive),74.9% (inactive),73.1% (inactive),-3.76% (active),27.6% (inactive),8.9% (active)
COc1cccc(/C=C2\C=C(c3ccccc3)N(Cc3ccccc3)C2=O)c1,72.6% (inactive),39.3% (inactive),43.6% (inactive),41.2% (inactive),88.5% (inactive),48% (inactive),55.1% (inactive),16% (inactive),62.2% (inactive),59.1% (inactive),10.9% (inactive),68% (inactive),92.8% (inactive),71.9% (inactive),42% (inactive),,59.3% (inactive),42% (inactive),51.3% (inactive)
Cc1ccc(NC2=C(Cl)C(=O)c3nc(C)ccc3C2=O)cc1,-23.8% (active),58.6% (inactive),-70.4% (active),-80.6% (active),130% (inactive),-98.1% (active),-72% (active),91% (inactive),0.58% (active),-13.5% (active),21.8% (inactive),-49.4% (active),-11.6% (active),-97.9% (active),88.7% (inactive),-75.5% (active),-76.7% (active),27.9% (inactive),30.6% (inactive)
CS(=O)(=O)N(c1cc(-c2ccc3ncnc(Nc4ccc(F)c(Cl)c4)c3c2)cnc1Cl)S(C)(=O)=O,27.3% (inactive),26.3% (inactive),31.6% (inactive),17.1% (inactive),19% (inactive),35.5% (inactive),31.9% (inactive),-30.8% (active),18.4% (inactive),6.91% (active),47.5% (inactive),66.1% (inactive),30.6% (inactive),65.7% (inactive),14.6% (inactive),-22.3% (active),36.1% (inactive),-1.88% (active),69% (inactive)
COc1ccc(NC2=C(Br)C(=O)C(C)=C(C)C2=O)cc1,92.4% (inactive),83.5% (inactive),79.6% (inactive),74% (inactive),172% (inactive),85.6% (inactive),94.9% (inactive),93.5% (inactive),-13.8% (active),-9.34% (active),2.06% (active),-29.7% (active),102% (inactive),-99.6% (active),69.4% (inactive),41.3% (inactive),60.3% (inactive),96.9% (inactive),80.6% (inactive)
Cc1ccc2sc3c(NCCN)nc4ccccc4c3c(=O)c2c1,105% (inactive),88% (inactive),69.3% (inactive),50.6% (inactive),96.2% (inactive),66.4% (inactive),42.7% (inactive),61.6% (inactive),32.8% (inactive),49% (inactive),-13.4% (active),80.1% (inactive),97% (inactive),67% (inactive),88.4% (inactive),72.4% (inactive),63% (inactive),85% (inactive),80.5% (inactive)
COc1cccc(-c2nc(-c3ccc(NS(=O)(=O)c4ccccc4)cc3)[nH]c2-c2ccnc(Br)c2)c1,10.5% (inactive),32.1% (inactive),28.4% (inactive),11.8% (inactive),46.3% (inactive),11.9% (inactive),18.3% (inactive),28.4% (inactive),18.9% (inactive),4.8% (active),8.32% (active),33.4% (inactive),48.3% (inactive),34.2% (inactive),63.1% (inactive),44.6% (inactive),30.2% (inactive),7.88% (active),40.8% (inactive)
COc1ccc(C(=O)COC(=O)[C@H](C[Se][Se]C[C@H](NC(=O)c2ccc(Br)cc2F)C(=O)OCC(=O)c2ccc(OC)cc2)NC(=O)c2ccc(Br)cc2F)cc1,-93.8% (active),-69.4% (active),-79.9% (active),-95.4% (active),-79.6% (active),-86.9% (active),-83.2% (active),-23.8% (active),-25.4% (active),-1.84% (active),-17.1% (active),-64.2% (active),-68.2% (active),-87.9% (active),-91.9% (active),-86.1% (active),-86.3% (active),-6.55% (active),-60% (active)
